# Measurements: ChEMBL document CHEMBL1157539, “Thousands of chemical starting points for antimalarial lead identification” (Nature, 2010)
# Tested on: Plasmodium falciparum
# Experiment: GSK_TCMDC: Inhibition of Plasmodium falciparum 3D7 in whole red blood cells, using parasite LDH activity as an index of growth. Test compounds present at 2uM
# Format: functional
row,SMILES,Inhibition [%]
1,Cc1ccc(Nc2nccc(NCC(O)c3cccc(C(F)(F)F)c3)n2)cc1 (stereo not given),99
2,CCOC(=O)c1ccc(-c2cnc(N)c(-c3nc4cccc(C)c4[nH]3)c2)cc1,100
3,Cc1ccccc1C1CCN(c2ncc(C(=O)NC3CC3)cc2Cl)CC1.O=C(O)C(F)(F)F,96
4,CCOc1cc(C(=O)N[C@@H](Cc2ccccc2)[C@H](O)CNCc2cc(OC)cc(OC)c2)cc(N2CCCC2=O)c1.Cl,94
5,Cc1cc(N(C)C2CCN(CC3CCCCC3)C2)nc(Nc2ccc(Cl)cc2)n1 (stereo not given),98
6,COc1ccc2[nH]cc(C3CCN(CCC4CCN(C(=O)/C=C/c5ccc(Cl)c(Cl)c5)CC4)CC3)c2c1,100
7,CCc1cc2c3c(N)nc(N)nc3ccc2n1C(CC)CC,96
8,Cl.NCCCCc1c(-c2ccc(Cl)c(Cl)c2)[nH]c2ccc(Cl)cc12,97
9,O=C(C=Cc1cn(-c2ccccc2)nc1-c1ccccc1)N1CCN(c2ccncc2)CC1,90
10,CC1(C)N=C(N)N=C(Nc2ccc(F)c(F)c2)N1.Cl,91
11,Br.Cn1c(=N)n(CC(=O)OCc2ccc(OCc3ccccc3)cc2)c2ccccc21,100
12,CCc1nc2ccc(C(=O)OC)nc2n1Cc1ccc2oc(-c3ccccc3N)c(Br)c2c1,93
13,CCCCN(C)CC#Cc1ccc(-c2ccc3[nH]c(C)c(Br)c(=O)c3c2)cn1,98
14,Cc1nc(-c2nc(NCc3ccccn3)ncc2-c2ccsc2)sc1C,92
15,O=c1cc(NCCCNCc2ccccc2-c2ccccc2)[nH]c2ccccc12,88
16,Cc1ccc(NC(=O)N2CCCN(CCCCCNC(=O)/C=C/c3ccc(Cl)c(Cl)c3)CC2)cc1,99
17,Cc1nc(N)nc(N)c1CCCOc1ccccc1Cl,98
18,CCCc1ccc(C(=O)N2C(c3nccs3)C(C(N)=O)CC2(CC(C)C)C(=O)O)cc1 (stereo not given),94
19,Br.CC1(C)NC(N)=NC(=N)N1OCCc1cccc2ccccc12,95
20,Cc1ccc(/C=C/C(=O)NC2CCC(N3CCC(c4ccccc4C)CC3)CC2)cc1C (stereo not given),100

row,SMILES,Inhibition [%]
1,O=C(Nc1nc(-c2ccccn2)cs1)c1ccc(Br)s1,96
2,CC(=O)Nc1ccc(CNC2Cc3ccc(-c4ccc(Cl)c(Cl)c4)cc3C2)cc1 (stereo not given),89
3,COc1ccc2nc(C)cc(Nc3ccc(Oc4ccc5ccccc5c4Cl)c(Cl)c3)c2c1,100
4,COc1ccc2ncc(F)c(CCN3CC[C@@H](CNCc4ccc5c(c4C)OCCO5)C3)c2n1.Cl,94
5,COc1ccc2nccc(N(C)CC3(O)CCC(NCc4cc5c(cn4)OCCO5)CC3)c2n1.Cl (stereo not given),99
6,O=C(Nc1cccc(Cl)c1N1CCOCC1)C(Cl)(Cl)Cl,96
7,CC(C)C[C@H](NC(=O)c1cc2ccccc2s1)C(=O)N[C@H]1CCN(Cc2ccc(OCCN3CCNCC3)c3ccccc23)C1.O=C(O)C(F)(F)F,100
8,CS(=O)(=O)c1ccc(CCNCc2ccc(-c3cccc(-c4nc5ccccc5[nH]4)c3)cc2)cc1.O=C(O)C(F)(F)F,100
9,CCCN1CCN(CCCNC(=O)c2cc3c(-c4ccc(Cl)cc4)nn(C)c3s2)CC1,88
10,CN1CCN(c2ccnc3ccc(NC(=O)Nc4cccc(C#N)c4)cc23)CC1,99
11,O=C(Nc1ccc(Oc2ccc(OC(F)(F)F)cc2)cc1)c1ccco1,90
12,Cc1cn(CC(=O)Nc2cccc(-c3cccc(-c4nc5cccc(C)c5[nH]4)c3)c2)c(=O)[nH]c1=O,100
13,Cc1noc(C)c1-c1cccc(CNCc2cccc(-c3cccc(-c4nc5cc(C(F)(F)F)ccc5[nH]4)c3)c2)c1.O=C(O)C(F)(F)F,100
14,COc1cc2c(cc1C=CC(=O)N1CCN(Cc3nc(O)c4c(C)c(C)sc4n3)CC1)OC(C)C2 (stereo not given),82
15,O=c1ccc(CNc2nc(NCCc3ccccc3)nc3cc(Cl)ccc23)c[nH]1,95
16,COc1ccccc1/C=C/C(=O)N(C)C1CCN(CCCCCNC(=O)/C=C/c2ccc(Cl)c(Cl)c2)CC1,83
17,CN1CCN(c2ccc(Nc3nccc(-c4c(-c5cccc(NC(=O)c6c(F)cccc6F)c5)nn5ccccc45)n3)cc2)CC1,98
18,N#Cc1cc([N+](=O)[O-])ccc1-n1nc(-c2cccc(Cl)c2)n(Cc2ccco2)c1=S,100
19,COc1cc(CNCCCCCCNCc2cc(OC)cc3ccccc23)c2ccccc2c1.CS(=O)(=O)O,100
20,O=c1c(NCCCN(Cc2ccc(F)cc2)c2ccccn2)c(NCc2ccncc2)c1=O,100

# Tested on: Plasmodium falciparum
# Experiment: GSK_TCMDC: Inhibition of Plasmodium falciparum Dd2 in whole red blood cells, using parasite LDH activity as an index of growth. Test compounds present at 2uM
# Format: functional
row,SMILES,Inhibition [%]
1,Cc1ccc(Nc2nccc(NCC(O)c3cccc(C(F)(F)F)c3)n2)cc1 (stereo not given),74
2,CCOC(=O)c1ccc(-c2cnc(N)c(-c3nc4cccc(C)c4[nH]3)c2)cc1,79
3,Cc1ccccc1C1CCN(c2ncc(C(=O)NC3CC3)cc2Cl)CC1.O=C(O)C(F)(F)F,96
4,CCOc1cc(C(=O)N[C@@H](Cc2ccccc2)[C@H](O)CNCc2cc(OC)cc(OC)c2)cc(N2CCCC2=O)c1.Cl,63
5,Cc1cc(N(C)C2CCN(CC3CCCCC3)C2)nc(Nc2ccc(Cl)cc2)n1 (stereo not given),35
6,COc1ccc2[nH]cc(C3CCN(CCC4CCN(C(=O)/C=C/c5ccc(Cl)c(Cl)c5)CC4)CC3)c2c1,56
7,CCc1cc2c3c(N)nc(N)nc3ccc2n1C(CC)CC,12
8,Cl.NCCCCc1c(-c2ccc(Cl)c(Cl)c2)[nH]c2ccc(Cl)cc12,20
9,O=C(C=Cc1cn(-c2ccccc2)nc1-c1ccccc1)N1CCN(c2ccncc2)CC1,20
10,CC1(C)N=C(N)N=C(Nc2ccc(F)c(F)c2)N1.Cl,1
11,Br.Cn1c(=N)n(CC(=O)OCc2ccc(OCc3ccccc3)cc2)c2ccccc21,74
12,CCc1nc2ccc(C(=O)OC)nc2n1Cc1ccc2oc(-c3ccccc3N)c(Br)c2c1,75
13,CCCCN(C)CC#Cc1ccc(-c2ccc3[nH]c(C)c(Br)c(=O)c3c2)cn1,93
14,Cc1nc(-c2nc(NCc3ccccn3)ncc2-c2ccsc2)sc1C,87
15,O=c1cc(NCCCNCc2ccccc2-c2ccccc2)[nH]c2ccccc12,46
16,Cc1ccc(NC(=O)N2CCCN(CCCCCNC(=O)/C=C/c3ccc(Cl)c(Cl)c3)CC2)cc1,2
17,Cc1nc(N)nc(N)c1CCCOc1ccccc1Cl,5
18,CCCc1ccc(C(=O)N2C(c3nccs3)C(C(N)=O)CC2(CC(C)C)C(=O)O)cc1 (stereo not given),80
19,Br.CC1(C)NC(N)=NC(=N)N1OCCc1cccc2ccccc12,97
20,Cc1ccc(/C=C/C(=O)NC2CCC(N3CCC(c4ccccc4C)CC3)CC2)cc1C (stereo not given),43

row,SMILES,Inhibition [%]
1,O=C(Nc1nc(-c2ccccn2)cs1)c1ccc(Br)s1,84
2,CC(=O)Nc1ccc(CNC2Cc3ccc(-c4ccc(Cl)c(Cl)c4)cc3C2)cc1 (stereo not given),7
3,COc1ccc2nc(C)cc(Nc3ccc(Oc4ccc5ccccc5c4Cl)c(Cl)c3)c2c1,98
4,COc1ccc2ncc(F)c(CCN3CC[C@@H](CNCc4ccc5c(c4C)OCCO5)C3)c2n1.Cl,11
5,COc1ccc2nccc(N(C)CC3(O)CCC(NCc4cc5c(cn4)OCCO5)CC3)c2n1.Cl (stereo not given),14
6,O=C(Nc1cccc(Cl)c1N1CCOCC1)C(Cl)(Cl)Cl,95
7,CC(C)C[C@H](NC(=O)c1cc2ccccc2s1)C(=O)N[C@H]1CCN(Cc2ccc(OCCN3CCNCC3)c3ccccc23)C1.O=C(O)C(F)(F)F,96
8,CS(=O)(=O)c1ccc(CCNCc2ccc(-c3cccc(-c4nc5ccccc5[nH]4)c3)cc2)cc1.O=C(O)C(F)(F)F,99
9,CCCN1CCN(CCCNC(=O)c2cc3c(-c4ccc(Cl)cc4)nn(C)c3s2)CC1,20
10,CN1CCN(c2ccnc3ccc(NC(=O)Nc4cccc(C#N)c4)cc23)CC1,96
11,O=C(Nc1ccc(Oc2ccc(OC(F)(F)F)cc2)cc1)c1ccco1,71
12,Cc1cn(CC(=O)Nc2cccc(-c3cccc(-c4nc5cccc(C)c5[nH]4)c3)c2)c(=O)[nH]c1=O,100
13,Cc1noc(C)c1-c1cccc(CNCc2cccc(-c3cccc(-c4nc5cc(C(F)(F)F)ccc5[nH]4)c3)c2)c1.O=C(O)C(F)(F)F,95
14,COc1cc2c(cc1C=CC(=O)N1CCN(Cc3nc(O)c4c(C)c(C)sc4n3)CC1)OC(C)C2 (stereo not given),87
15,O=c1ccc(CNc2nc(NCCc3ccccc3)nc3cc(Cl)ccc23)c[nH]1,78
16,COc1ccccc1/C=C/C(=O)N(C)C1CCN(CCCCCNC(=O)/C=C/c2ccc(Cl)c(Cl)c2)CC1,63
17,CN1CCN(c2ccc(Nc3nccc(-c4c(-c5cccc(NC(=O)c6c(F)cccc6F)c5)nn5ccccc45)n3)cc2)CC1,98
18,N#Cc1cc([N+](=O)[O-])ccc1-n1nc(-c2cccc(Cl)c2)n(Cc2ccco2)c1=S,100
19,COc1cc(CNCCCCCCNCc2cc(OC)cc3ccccc23)c2ccccc2c1.CS(=O)(=O)O,94
20,O=c1c(NCCCN(Cc2ccc(F)cc2)c2ccccn2)c(NCc2ccncc2)c1=O,95
